Assay outcomes as filed in PubChem BioAssay.
AmpC no deterg = blocks E. coli AmpC beta-lactamase in detergent-free assay | AmpC nitrocefin hydrolysis, absorbance 480 nm, 0.0001% Triton | actives 0.52% (n = 330,000) | AID 485341 | Potency, µM (doses to about 57.1 µM), for inactives: top-dose activity change, negative = inhibition, most hits filed as inhibitors;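 also: plate controls were no compound for no effect and no enzyme for full effect; nearly all actives have a fitted effect of over 20% in size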
Target sequence (P00811 whole entry, looked up): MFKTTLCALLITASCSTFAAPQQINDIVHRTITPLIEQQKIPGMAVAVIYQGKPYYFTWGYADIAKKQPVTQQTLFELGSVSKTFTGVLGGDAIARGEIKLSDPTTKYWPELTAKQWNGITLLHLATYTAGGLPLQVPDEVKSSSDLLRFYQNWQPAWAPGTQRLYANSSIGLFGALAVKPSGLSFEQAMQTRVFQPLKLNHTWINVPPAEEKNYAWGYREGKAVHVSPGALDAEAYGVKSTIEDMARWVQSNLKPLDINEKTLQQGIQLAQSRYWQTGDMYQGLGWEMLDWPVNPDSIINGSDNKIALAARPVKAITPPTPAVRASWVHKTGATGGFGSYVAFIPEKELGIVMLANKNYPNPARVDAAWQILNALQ
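AmpC (5.3 nM in the dispensed reagent) in 20 mM phosphate pH 7.0 with 0.01% (detergent screen) or 0.0001% Triton X-100 was preincubated with compounds for 15 min at room temperature. Nitrocefin was then added from an 800 uM solution, and hydrolysis was followed at 480 nm.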
AmpC detergent = inhibitors of E. coli AmpC beta-lactamase with detergent | P00811 | AmpC hydrolysis of nitrocefin, absorbance 480 nm, 0.01% Triton | Potency, µM (series often up to 114 µM), without a hit: at the top dose activity change, negative = inhibition, most hits filed as inhibitors | actives 0.041% (n = 370,000) | AID 485294;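 also: 0% = no-compound wells and -100% = no-enzyme wells; nearly all actives have a fitted effect of over 25% in size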
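AmpC (5.3 nM in the dispensed reagent) in 20 mM phosphate pH 7.0 with 0.01% (detergent screen) or 0.0001% Triton X-100 was preincubated with compounds for 15 min at room temperature. Nitrocefin was then added from an 800 uM solution, and hydrolysis was followed at 480 nm.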
VACV mCherry inh = inhibitors of vaccinia virus infection (mCherry reporter signal); Vaccinia virus mCherry reporter infection, fluorescence; Potency, µM (titrated, usually from 36.5 µM), for inactives: at the top dose activity change, negative = inhibition, hits mostly inhibitors; actives 0.63% (n = 310,000); calls by dose curve; tested in A549 cells; also: % is scaled to controls: 0 for no effect and ±100 for the full control effect; nearly all actives have a fitted effect of over 35% in size
VACV Venus inh = vaccinia inhibition (Venus reporter); Vaccinia virus Venus reporter expression, fluorescence; Potency, µM (doses to about 36.5 µM), for inactives: top-dose activity change, negative = inhibition, usual class: inhibitors; actives 0.46% (n = 330,000); AID 720580; calls by dose curve; tested in A549 cells; also: % is scaled to controls: 0 for no effect and ±100 for the full control effect; nearly all actives have a fitted effect of over 30% in size
SARS PLpro yeast = blocks SARS-CoV papain-like protease in a yeast assay | S. cerevisiae expressing SARS-CoV PLpro, growth rescue | actives 0.19% (n = 330,000) | Potency, µM (top dose mostly 32.9 µM), for the others: top-dose activity, positive = growth rescue, hits mostly activators | AID 485353; calls by dose curve; also: 0% is about no effect; nearly all actives have a fitted effect of over 55% in size
AMA1 RON2 block = inhibitors of Plasmodium falciparum AMA1-RON2 interaction. AlphaScreen AMA1-biotinylated RON2 peptide binding. Potency, µM (series often up to 58.2 µM), for the others: at the highest dose activity change, negative = inhibition, hits mostly inhibitors. actives 0.2% (n = 360,000);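 also: 0% = vehicle wells and -100% = peptide control; nearly all actives have a fitted effect of over 45% in size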
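AMA1 (3D7) with his tag at 25 nM final met compounds first, then biotinylated RON2 peptide at 25 nM; detection used donor plus acceptor beads, 10 µg/mL apiece, read by AlphaScreen after 30 min at room temperature.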
* marks the source's active call; other numbers are inactive results; i = inactive; u = inconclusive; x = not tested or not shown. In the library only some 1.4% were active in any assay of this set; here they are far more common. Unless noted, calls follow the shape of the dose curve; as a rule, active = well fitted curve in the direction sought with a large enough effect; inconclusive = small, poorly fitted or top-dose-only effect, or another doubt; inactive = no such curve, though single readings can be large; an effect the other way counts as inactive or inconclusive. Potency is read from the fitted curve at half-maximal effect.

SMILES	AmpC no deterg	AmpC detergent	VACV mCherry inh	VACV Venus inh	SARS PLpro yeast	AMA1 RON2 block
O=C(N/N=C/c1cc(Cl)cc(Cl)c1O)c1ccncc1	-0.3%	3.3%	x	x	-6.6%	-66.7%
CCC[C@@H](CN[C@@H](CNC)[C@H](C)CC)NCC1CCC(C(C)(C)C)CC1 (stereo partly drawn)	39.7%	-4.7%	u	12.6µM*	-0.8%	85.1%
NC[C@H](O)c1ccc(O)c(O)c1	-34.5%	-14.2%	-14.4%	-3.9%	x	2.82µM*
c1ccc2c(c1)[nH]c1cnccc12	-28.5%	-3.5%	2.8%	-7.3%	-4.9%	-1.6%
Cc1ccc(-c2nnc(Sc3nc4ccccc4o3)c3ccccc23)cc1	45.6%	-7.7%	10µM*	10µM*	-3.9%	14.9%
Cc1ccc(-n2c(-c3ccccc3)n[nH]c2=S)cc1	-25.7%	-1.4%	-14.4%	-10.1%	-5.6%	85.9%
CC(C)(O)/C=C/C(=O)[C@](C)(O)C1[C@H](O)C[C@@]2(C)C3CC=C4C(C=C(O[C@@H]5O[C@H](CO)[C@@H](O)[C@H](O)[C@H]5O)C(=O)C4(C)C)[C@]3(C)C(=O)C[C@]12C (stereo partly drawn)	24.3%	x	i	-21.9%	9.8%	5.9%
CCN(CC)c1ccc(CNCCc2ccc(F)cc2)cc1	-36.6%	-1.8%	10µM*	-8.0%	0.6%	-22.4%
O=C(N1CCOCC1)n1cnc2ccccc21	-3.6%	-8.9%	-7.4%	-8.7%	6.9%	0.8%
Oc1c(C(c2cccs2)N2CCN(c3ccccc3)CC2)ccc2cccnc12 (stereo not drawn)	x	-2.2%	x	x	x	x
FC(F)(F)c1cnc(NNC(=S)Nc2cccnc2)c(Cl)c1	-26.8%	5.0%	10µM*	u	-1.4%	92.5%
CCN1CCCC1CNC(=O)c1cnn(-c2nccc(-c3ccco3)n2)c1C1CC1 (stereo not drawn)	x	x	-0.4%	-12.5%	x	x
O=C(Cc1coc2ccc3ccccc3c12)Nc1nnc(C2CC2)s1	-25.2%	2.2%	12.6µM*	12.5%	11.0%	7.4%
O=C(NNc1nc(-c2ccccc2)cs1)c1cccs1	8.91µM*	-1.8%	-29.7%	-16.4%	9.2%	50.0%
Cc1nn(C)cc1CNC(=O)/C=C/c1cnn(C)c1	-25.4%	u	-10.7%	-7.4%	5.6%	0.9%
Cn1c(=O)c2cc(S(=O)(=O)Nc3cc(C(=O)O)cc(C(=O)O)c3)ccc2n(C)c1=O	-17.9%	-1.3%	x	x	-2.0%	2.3%
Cc1cc(Nc2ccc(C)c(F)c2)n2ncnc2n1	122.7%	-9.9%	x	x	-4.9%	9.8%
COc1ccc(-n2c(CCNC(=O)c3ccccc3C(F)(F)F)nnc2SC)cc1	x	x	2.5%	21.5%	x	x
CC[C@H](CO)Nc1nc(Nc2cccc(Cl)c2)c2ncn(C(C)C)c2n1	102.6%	-7.7%	u	10µM*	-0.9%	-2.3%
CC1=C(C(=O)O)N2C(=O)C(NC(=O)C(N)c3ccccc3)C2SC1 (stereo not drawn)	x	x	-11.6%	-4.9%	x	x
O=C(CN1CCCCC1CO)c1ccc(OC(F)F)cc1 (stereo not drawn)	46.1%	-0.3%	x	x	-6.0%	0.0%
Clc1ccc(-c2nnc(Sc3nc4ccccc4o3)c3ccccc23)cc1	-4.4%	-8.9%	14.1µM*	u	1.1%	-3.6%
COc1ccccc1C(CNc1ccc(S(=O)(=O)N2CCCC2)cc1[N+](=O)[O-])N(C)C (stereo not drawn)	77.0%	4.3%	8.91µM*	10µM*	9.1%	-19.8%
COc1ccc(C(CNc2ccc(S(=O)(=O)N3CCN(C)CC3)cc2[N+](=O)[O-])N(C)C)cc1 (stereo not drawn)	-4.3%	0.0%	-14.9%	-9.2%	3.6%	-13.8%
COc1cccc(/C=N/NC(=O)N/N=C/c2cccc(OC)c2O)c1O	-46.5%	-12.8%	-12.7%	-18.7%	6.8%	103.7%
COc1cc(C(O)c2nc(-c3ccc(N(C)C)cc3)cs2)ccc1F (stereo not drawn)	x	x	u	-28.1%	x	20µM*
CC(=O)OC1CC(OC2C(O)CC(OC3C(O)CC(OC4CCC5(C)C(CCC6C5CCC5(C)C(C7=CC(=O)OC7)C(O)CC65O)C4)OC3C)OC2C)OC(C)C1OC1OC(CO)C(O)C(O)C1O (stereo not drawn)	x	x	0.282µM*	0.282µM*	x	-4.6%
Cc1cc(C)n(-c2nc(Nc3ccccc3C)nc(-n3nc(C)cc3C)n2)n1	39.8%	-8.1%	x	x	-4.0%	x
COc1cccc(C2CC(c3ccc(Br)cc3)=NN2C(=O)c2ccncc2)c1OC (stereo not drawn)	145.3%	1.6%	14.1µM*	u	-2.2%	-9.4%
